Results on five compounds are retold here after PubChem BioAssay.

Assay [1] can be described thus: compounds binding Alexa647 anti-His antibody – biochemical, small-molecule microarray, 635 nm fluorescence, artefact control for SMM control protein annotation, primary screen (AID 1128).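 Also: score merges feature fluorescence with signal-to-noise for each printed compound spot.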 Conditions: higher = more signal.
The subject of assay [2] is Human papillomavirus type 1a E7 protein (residues 1-88). The assay can be described thus: HPV1a E7 small-molecule binders, primary screen, biochemical, small-molecule microarray, residues 1-88, 635 nm (AID 1129). Conditions: small-molecule microarray binding, fluorescence 635 nm; higher = more signal.
The target in assay [3] is Focal adhesion kinase 1 (Homo sapiens) (UniProt Q05397). The assay can be described thus: PTK2 protein binding on printed compound slides – biochemical, small-molecule microarray, 635/667 nm fluorescence, BSA, DTT, primary screen (AID 1130).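 Also: composite of spot emission at 667 nm and signal to noise over triplicate slides.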 Particulars: 635 nm fluorescence, higher = more signal.
Chain of Focal adhesion kinase 1 (Homo sapiens) (Q05397 whole entry, looked up): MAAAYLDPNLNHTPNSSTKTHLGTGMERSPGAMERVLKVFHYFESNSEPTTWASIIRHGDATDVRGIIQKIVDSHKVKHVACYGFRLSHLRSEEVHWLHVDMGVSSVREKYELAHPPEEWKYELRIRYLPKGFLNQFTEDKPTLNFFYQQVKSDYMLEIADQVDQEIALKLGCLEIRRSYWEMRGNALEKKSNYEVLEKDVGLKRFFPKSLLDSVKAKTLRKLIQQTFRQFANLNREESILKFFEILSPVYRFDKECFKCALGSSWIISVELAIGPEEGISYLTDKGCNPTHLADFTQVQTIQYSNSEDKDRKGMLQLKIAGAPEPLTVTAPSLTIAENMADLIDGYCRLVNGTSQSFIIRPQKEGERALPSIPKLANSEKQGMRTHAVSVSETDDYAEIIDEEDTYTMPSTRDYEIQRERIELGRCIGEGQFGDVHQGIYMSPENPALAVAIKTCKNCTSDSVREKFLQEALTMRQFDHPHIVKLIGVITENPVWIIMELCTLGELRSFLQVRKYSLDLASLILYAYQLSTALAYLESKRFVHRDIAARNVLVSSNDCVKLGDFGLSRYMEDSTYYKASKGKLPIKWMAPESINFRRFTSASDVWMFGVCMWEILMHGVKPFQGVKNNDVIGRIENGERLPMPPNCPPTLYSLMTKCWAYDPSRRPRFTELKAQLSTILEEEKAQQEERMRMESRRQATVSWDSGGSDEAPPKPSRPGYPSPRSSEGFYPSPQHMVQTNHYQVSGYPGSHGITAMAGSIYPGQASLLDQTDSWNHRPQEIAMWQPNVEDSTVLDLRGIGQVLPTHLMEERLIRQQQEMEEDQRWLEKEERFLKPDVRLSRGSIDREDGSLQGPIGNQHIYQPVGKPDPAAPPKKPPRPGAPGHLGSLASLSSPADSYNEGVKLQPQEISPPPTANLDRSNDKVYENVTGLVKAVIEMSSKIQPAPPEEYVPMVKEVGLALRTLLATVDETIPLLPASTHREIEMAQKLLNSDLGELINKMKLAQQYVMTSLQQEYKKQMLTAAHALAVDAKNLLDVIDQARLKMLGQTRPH
Assay [4] has as its system Fibrinogen (Alexa647-labelled). The assay can be described thus: Alexa647-fibrinogen binding to printed small molecules – biochemical, small-molecule microarray, 635/667 nm fluorescence, artefact control for SMM control-protein annotation, profiling panel (AID 1131).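 Also: z-score merges 667 nm fluorescence with per-spot signal-to-noise over triplicate slides.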 Particulars: fibrinogen-A647 binding fluorescence, higher = more signal.
Assay [5] deals with Follistatin (Homo sapiens) (UniProt P19883). The assay can be described thus: FST protein binding to printed compounds – biochemical, small-molecule microarray, 635/667 nm fluorescence, primary screen (AID 1132). Conditions: 635 nm fluorescence, higher = more signal.
Chain of Follistatin (Homo sapiens) (P19883 whole entry, looked up): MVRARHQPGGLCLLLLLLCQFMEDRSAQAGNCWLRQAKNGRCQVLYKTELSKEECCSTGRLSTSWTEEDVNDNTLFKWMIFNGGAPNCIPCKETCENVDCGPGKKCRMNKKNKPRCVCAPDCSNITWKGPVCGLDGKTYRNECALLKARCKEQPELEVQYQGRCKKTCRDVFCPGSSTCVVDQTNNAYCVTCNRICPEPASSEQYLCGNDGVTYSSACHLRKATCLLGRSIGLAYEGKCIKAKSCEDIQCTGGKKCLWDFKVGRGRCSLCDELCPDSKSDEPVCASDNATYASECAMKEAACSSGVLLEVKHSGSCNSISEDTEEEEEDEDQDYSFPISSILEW
Assay [6] addresses Fibroblast growth factor 2 (Homo sapiens) (UniProt P09038). The assay can be described thus: basic fibroblast growth factor binding to printed compounds – biochemical, small-molecule microarray, 635/667 nm fluorescence, primary screen (AID 1133). Particulars: FGF2, fluorescence 635/667, higher = more signal.
Assay [7] is described as follows: JC-1 mitochondrial potential readout, lung cancer cells – cell-based, A549, JC-1 fluorescence, basal, 24 h, 100 nL, profiling panel (AID 1138).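 Also: A549 lung adenocarcinoma cells under basal conditions with no added stimulus; test concentration not given here.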 Particulars: higher = more signal.
In a further assay the test system is Lefty1. The assay can be described thus: Lefty1 protein binding to printed compounds – biochemical, small-molecule microarray, 635/667 nm fluorescence, primary screen (AID 1139). Particulars: fluorescence 635/667, higher = more signal.
Assay [8] concerns wheat germ agglutinin (Triticum aestivum), Alexa647-labelled. The assay can be described thus: Alexa647-WGA lectin binding to printed small molecules – biochemical, small-molecule microarray, 635/667 nm fluorescence, artefact control for SMM control-protein annotation, profiling panel (AID 1140).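 Also: score merges 667 nm feature emission with signal to noise over triplicate slides.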 Particulars: WGA-A647 binding, 635 nm fluorescence, higher = more signal.
In assay [9] the target is Luciferin 4-monooxygenase (Photinus pyralis) (UniProt P08659). As to the kind of experiment: inhibition of purified Photinus pyralis luciferase – biochemical, luminescence, purified enzyme, 2006 set, primary screen (AID 1141).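 Also: cell-free assay with purified firefly luciferase at 100 ng per well in PBS; test concentration not given here.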 Conditions: purified firefly luciferase, SteadyGlo luminescence, 30 min; higher = more signal, called active from +8 up or from −8 down.
Chain of Luciferin 4-monooxygenase (Photinus pyralis) (P08659 whole entry, looked up): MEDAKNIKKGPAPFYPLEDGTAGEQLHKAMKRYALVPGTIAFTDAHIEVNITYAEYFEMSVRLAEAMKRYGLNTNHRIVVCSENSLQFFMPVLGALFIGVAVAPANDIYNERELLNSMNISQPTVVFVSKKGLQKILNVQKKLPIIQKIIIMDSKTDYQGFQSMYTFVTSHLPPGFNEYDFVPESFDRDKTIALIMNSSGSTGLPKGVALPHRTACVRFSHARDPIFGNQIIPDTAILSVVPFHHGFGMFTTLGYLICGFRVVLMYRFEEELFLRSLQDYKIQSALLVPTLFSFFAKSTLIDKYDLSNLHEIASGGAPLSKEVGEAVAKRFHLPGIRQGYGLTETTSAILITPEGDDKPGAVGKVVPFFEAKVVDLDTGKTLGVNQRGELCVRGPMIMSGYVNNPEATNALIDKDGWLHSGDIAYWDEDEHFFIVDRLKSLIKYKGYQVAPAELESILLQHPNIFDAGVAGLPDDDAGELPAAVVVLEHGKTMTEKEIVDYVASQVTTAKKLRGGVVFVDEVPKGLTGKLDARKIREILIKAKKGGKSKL
The test system of assay [10] is Wnt5a (protein binding on small-molecule microarray). As to the kind of experiment: small molecules binding Wnt5a protein – biophysical, small-molecule microarray, 635/667 nm fluorescence, primary screen (AID 1142).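 Also: fluorescence read at 667 nm with signal to noise per printed feature.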 Conditions: 635 nm fluorescence, higher = more signal.
Assay [11] in a line: ATP-based viability of Huh7 replicon cells – cell-based, CellTiter-Glo luminescence, basal, 48 h, cytotoxicity control for HCV replication inhibitor project, primary screen (AID 1143).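 Also: Huh7 hepatoma cells carrying a hepatitis C replication reporter with no stimulus; test concentration not given here.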 Particulars: higher = more signal, called active from +8 up or from −8 down.
The nature of assay [12]: Pseudomonas biofilm growth suppression – PAO1 strain, BacTiter-Glo luminescence, LB-PBS, primary screen (AID 1144). Conditions: P. aeruginosa PAO1 biofilm, 12 h, higher = more signal.
A short description of assay [13]: basal CRE-LacZ reporter activity in PC12 – cell-based, unstimulated, primary screen (AID 1145). Particulars: no forskolin, luminescence, 4.5 h, higher = more signal, called active from +8 up or from −8 down.
Assay [14] in a line: forskolin-driven CRE-LacZ activity in PC12 – cell-based, CRE-LacZ reporter, forskolin-stimulated, primary screen (AID 1146).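 Also: PC12 cells with 6xCRE LacZ reporter stimulated by forskolin 10 µM; beta-galactosidase reporter signal reflecting CREB driven transcription.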 Conditions: luminescence, 4.5 h, higher = more signal, called active from +8 up or from −8 down.
For assay [15], the target named is Streptavidin (Streptomyces avidinii) (UniProt P22629). As to the kind of experiment: compounds binding control protein streptavidin – biophysical, small-molecule microarray, 635/667 nm fluorescence, artefact control for SMM compound annotation, primary screen (AID 1147).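 Also: signal reflects streptavidin binding to arrayed compounds as a control protein.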 Particulars: higher = more signal.
Chain of Streptavidin (Streptomyces avidinii) (P22629 whole entry, looked up): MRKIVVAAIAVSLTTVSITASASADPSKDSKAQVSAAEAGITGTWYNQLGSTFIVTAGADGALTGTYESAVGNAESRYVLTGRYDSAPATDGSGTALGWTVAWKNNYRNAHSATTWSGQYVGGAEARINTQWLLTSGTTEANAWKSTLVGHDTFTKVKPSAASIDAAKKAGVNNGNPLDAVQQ
A short description of assay [16]: probe aInhba binding on compound microarray – biochemical, small-molecule microarray, 635/667 nm fluorescence, primary screen (AID 1148).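 Also: score merges 667nm spot fluorescence with signal-to-noise for antibody binding to printed compounds.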 Particulars: higher = more signal.
The target of assay [17] is Torsin-1A (Homo sapiens) (UniProt O14656). The assay can be described thus: TOR1A wild-type binding on microarray – cell lysate, small-molecule microarray, lysate, 635/667 nm, primary screen (AID 1149). Particulars: COS7 hTOR1A-WT lysate, 635 nm fluorescence, higher = more signal.
Chain of Torsin-1A (Homo sapiens) (O14656 whole entry, looked up): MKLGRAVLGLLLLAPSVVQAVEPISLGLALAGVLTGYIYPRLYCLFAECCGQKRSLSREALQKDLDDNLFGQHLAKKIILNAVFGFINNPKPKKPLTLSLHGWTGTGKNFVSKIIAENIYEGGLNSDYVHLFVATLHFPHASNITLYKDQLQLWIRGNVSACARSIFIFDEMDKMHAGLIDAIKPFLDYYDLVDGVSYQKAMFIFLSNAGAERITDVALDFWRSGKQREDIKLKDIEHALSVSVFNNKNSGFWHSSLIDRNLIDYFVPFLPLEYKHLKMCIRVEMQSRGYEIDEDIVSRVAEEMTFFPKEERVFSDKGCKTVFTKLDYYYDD
The target is the same in assay [18]. As to the kind of experiment: torsin A mutant lysate binding on microarrays – cell lysate, small-molecule microarray, COS7 lysate, 635/667 nm fluorescence, primary screen (AID 1150).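 Also: score pools 667 nm emission and signal to noise measuring lysate protein binding.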 Conditions: COS7 hTOR1A mutant lysate, 635 nm fluorescence, higher = more signal.
The subject of assay [19] is Sonic hedgehog protein (Shh). As to the kind of experiment: Sonic hedgehog microarray binding compounds – biochemical, small-molecule microarray, 635/667 nm fluorescence, primary screen (AID 1151).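 Also: Shh protein binding to compounds spotted on small-molecule microarray slides; score combines spot fluorescence intensity with signal-to-noise across triplicate slides.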 Particulars: 635 nm fluorescence, higher = more signal.

The source made the active and inactive calls. Unless noted, no rule for the calls is given here.

Chain of Fibroblast growth factor 2 (Homo sapiens) (P09038 whole entry, looked up): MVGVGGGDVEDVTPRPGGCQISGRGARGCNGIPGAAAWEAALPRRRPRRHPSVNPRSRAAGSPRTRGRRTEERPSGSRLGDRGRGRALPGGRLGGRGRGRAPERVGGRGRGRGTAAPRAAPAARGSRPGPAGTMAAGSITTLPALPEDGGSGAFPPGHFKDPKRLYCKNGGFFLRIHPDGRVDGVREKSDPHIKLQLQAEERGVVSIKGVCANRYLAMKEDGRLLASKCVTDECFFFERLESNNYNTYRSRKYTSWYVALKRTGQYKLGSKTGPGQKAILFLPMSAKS

On to `Cc1ccc(S[C@]2(C(=O)O)CC(=O)N(Cc3ccccc3Cl)[C@@H]2c2ccc(CO)cc2)cc1`, for which the composite z-score in assay [1] is -0.24; in assay [2], -0.558; in assay [3] it was -0.299; in assay [4] it was -0.271; in [5] it was -0.83; in assay [6], -0.26. The composite z-score was -1.26 in the assay on Lefty1; 0.478 in [8]; 0.0044 in assay [10]; -0.868 in assay [15]; -0.0791 in assay [16]; -0.951 with Torsin-1A (Homo sapiens) [17]. Further, the results for the composite z-score (with Torsin-1A (Homo sapiens) [18]; in assay [19]) were 0.822 and -0.259, respectively. Also, the z-score in assay [7] was -0.939; in assay [9], -0.999 (inactive); in assay [11], -1.55 (inactive); in assay [12], 0.596 (inactive); in [13] it was 0.441 (inactive); in assay [14], 1.27 (inactive).
As to `CC(C)(C)OC(=O)CC[C@]1(C(=O)NCCN2CCOCC2)N=C(c2ccc(OCCCO)cc2)O[C@H]1c1ccccc1`, the composite z-score in [1] was 2.21; in [2] it was 0.358; in assay [3] it was 0.75; in assay [4], 0.955; in assay [5] it was -0.0269; in assay [6] it was -0.397. In addition, the composite z-score was -0.964 in the assay with Lefty1; 0.391 in assay [8]; 0.298 in assay [10]; 0.541 in assay [15]; 0.165 in assay [16]; -0.357 with Torsin-1A (Homo sapiens) [17]. Also, the composite z-score with Torsin-1A (Homo sapiens) [18] is 0.833; in assay [19] it was -1.23. The z-score was 1.21 in assay [7]; -1.16 (inactive) in assay [9]; 0.268 (inactive) in assay [11]; -0.375 (inactive) in assay [12]; -0.174 (inactive) in assay [13]; -0.266 (inactive) in assay [14].
Take `COc1ccc(C(O)C2C=CC3C(=O)N(Cc4ccccc4)C(=O)C3N2n2cnnc2)c2ccccc12` (stereo not given): the composite z-score in [1] is 0.727; in assay [2] it was 0.782; in assay [3], 1.77; in assay [4], 1.01; in assay [5] it was 0.421; in assay [6], -1.54. Further, the composite z-score in the assay with Lefty1 was 0.635; in assay [8], 0.0261; in [10] it was -0.795; in assay [15], -0.677; in [16], -0.0136; with Torsin-1A (Homo sapiens) [17], 1.95. For the same compound, the values for the composite z-score (in the assay with Torsin-1A (Homo sapiens) [18]; in [19]) were 0.432 and -0.237, respectively. Further, the z-score in assay [7] was -1.08; in [9], 1.01 (inactive); in [11], -3.64 (inactive); in assay [12] it was 0.038 (inactive); in assay [13], -0.126 (inactive); in assay [14] it was -0.138 (inactive).
`CCCCN1CC=CC23O[C@@H]4C=CCOC(=O)[C@@H]4[C@H]2C(=O)N(C(C)CO)[C@@H]3C1=O` (stereo not given in full): the composite z-score in assay [1] is -0.461; in assay [2] it was -1.01; in assay [3] it was -0.243; in assay [4], -1.32; in assay [5], -1.55; in assay [6], -0.588. Further, the composite z-score in the assay with Lefty1 was -1.56; in assay [8], -1.02; in assay [10], -0.166; in [15] it was -0.78; in [16] it was -0.128; with Torsin-1A (Homo sapiens) [17] it was 0.0171. The composite z-score in the assay with Torsin-1A (Homo sapiens) [18] was -0.241; in assay [19] it was -0.213. The z-score in assay [7] is -0.414; in assay [9], -0.313 (inactive); in assay [11], -0.251 (inactive); in [12], 1.27 (inactive); in [13] it was -0.488 (inactive); in [14], 0.401 (inactive).
As for `COCCOC(=O)N1C(=O)[C@@]2(c3cc(C#Cc4ccc(OC)cc4)ccc31)[C@H](C(=O)N1CCN(c3ncccn3)CC1)[C@H]1C(=O)O[C@H](c3ccccc3)[C@H](c3ccccc3)N1[C@@H]2c1ccccc1OCCO`, the composite z-score in assay [1] was 2.03; in assay [2] it was 1.14; in [3] it was 0.364; in assay [4], -0.118; in assay [5] it was 0.579; in assay [6] it was 0.238. In addition, the composite z-score is 0.305 in the assay with Lefty1; 0.701 in [8]; -0.0175 in assay [10]; 0.103 in assay [15]; -0.215 in assay [16]; 0.236 with Torsin-1A (Homo sapiens) [17]. The composite z-score was 0.0863 with Torsin-1A (Homo sapiens) [18] and 1.01 in assay [19]. Also, the z-score is -0.94 in [7]; 0.223 (inactive) in assay [9]; -0.651 (inactive) in assay [11]; -1.1 (inactive) in assay [12]; -0.467 (inactive) in [13]; -0.638 (inactive) in assay [14].
